“And” between values parts separate entries of the source, which are not always exact repeats. Equal entries are not always repeated. The source holds several records for some structures; these can differ, active in one and inactive in another. The source made the active and inactive calls. How the source made its calls: active means hit-call score of the fitted dose curve at least 0.9, where 1 is the maximum; inactive means score below 0.9.
Key:
[1] = read-out: Tissue plasminogen activator (tPA), PLAT (gene 5327); assay: BSK_BE3C_tPA: BioMAP Diversity Plus: BE3C Assay for Tissue plasminogen activator (tPA) Biomarker Activity (AID 2283041); settings: primary human bronchial epithelial cells; actives raise or lower the signal
Outline: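 Bidirectional curve fitting relative to DMSO defined activity, with tPA detected by ELISA in chemically treated human bronchial epithelial primary cells at 24 hours.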

[2] = read-out: Interleukin-8 (IL8), CXCL8 (gene 3576); assay: BSK_CASM3C_IL8: BioMAP Diversity Plus: CASM3C Assay for Interleukin-8 (IL8) Biomarker Activity (AID 2283042); settings: primary human coronary artery smooth muscle cells; actives raise or lower the signal;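 further: IL-8 protein level quantified by ELISA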
[3] = read-out: Human Leukocyte Antigen - DR isotype (HLADR), HLA-DRA (gene 3122); assay: BSK_CASM3C_HLADR: BioMAP Diversity Plus: CASM3C Assay for Human Leukocyte Antigen - DR isotype (HLADR) Biomarker Activity (AID 2283043); settings: primary human coronary artery smooth muscle cells; actives raise or lower the signal;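 further: cell-surface HLA-DR protein level quantified by ELISA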
[4] = read-out: Macrophage colony-stimulating factor (MCSF), CSF1 (gene 1435); assay: BSK_CASM3C_MCSF: BioMAP Diversity Plus: CASM3C Assay for Macrophage colony-stimulating factor (MCSF) Biomarker Activity (AID 2283044); settings: primary human coronary artery smooth muscle cells; actives raise or lower the signal;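 further: M-CSF protein amount quantified by ELISA after 24 h exposure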
[5] = read-out: Low-density lipoprotein receptor (LDLR), LDLR (gene 3949); assay: BSK_CASM3C_LDLR: BioMAP Diversity Plus: CASM3C Assay for Low-density lipoprotein receptor (LDLR) Biomarker Activity (AID 2283045); settings: primary human coronary artery smooth muscle cells; actives raise or lower the signal;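 further: LDLR protein level on the cell surface quantified by ELISA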
[6] = read-out: Monocyte Chemoattractant Protein-1 (MCP1), CCL2 (gene 6347); assay: BSK_CASM3C_MCP1: BioMAP Diversity Plus: CASM3C Assay for Monocyte Chemoattractant Protein-1 (MCP1) Biomarker Activity (AID 2283046); settings: primary human coronary artery smooth muscle cells; actives raise or lower the signal;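 further: MCP-1 level quantified by ELISA 24 h after dosing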
[7] = BSK_CASM3C_Proliferation: Cell Proliferation Assessment in the BioMAP Diversity Plus: CASM3C Assay (AID 2283047); settings: primary human coronary artery smooth muscle cells;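 further: sulforhodamine B total protein stain as relative cell number at 560 nm; sub-confluent cells exposed 48 h before staining; fitted both ways against DMSO so gain or loss of cell number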
[8] = read-out: Monokine induced gamma interferon (MIG), CXCL9 (gene 4283); assay: BSK_CASM3C_MIG: BioMAP Diversity Plus: CASM3C Assay for Monokine induced gamma interferon (MIG) Biomarker Activity (AID 2283048); settings: primary human coronary artery smooth muscle cells; actives raise or lower the signal;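 further: MIG protein level measured by ELISA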
[9] = read-out: serum amyloid A (SAA), SAA1 (gene 6288); assay: BSK_CASM3C_SAA: BioMAP Diversity Plus: CASM3C Assay for serum amyloid A (SAA) Biomarker Activity (AID 2283049); settings: primary human coronary artery smooth muscle cells; actives raise or lower the signal;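 further: SAA protein level quantified by ELISA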
[10] = BSK_CASM3C_SRB: Viability Assessment in the BioMAP Diversity Plus: CASM3C Assay (AID 2283050); settings: primary human coronary artery smooth muscle cells;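 further: total protein by SRB staining as cytotoxicity measure in parallel cultures; cells exposed to compound for 24 h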
[11] = read-out: Thrombomodulin, THBD (gene 7056); assay: BSK_CASM3C_Thrombomodulin: BioMAP Diversity Plus: CASM3C Assay for Thrombomodulin Biomarker Activity (AID 2283051); settings: primary human coronary artery smooth muscle cells; actives raise or lower the signal;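 further: thrombomodulin protein level measured by ELISA 24 h after dosing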
[12] = read-out: Tissue Factor, F3 (gene 2152); assay: BSK_CASM3C_TissueFactor: BioMAP Diversity Plus: CASM3C Assay for Tissue Factor Biomarker Activity (AID 2283052); settings: primary human coronary artery smooth muscle cells; actives raise or lower the signal;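 further: cell surface tissue factor protein level read by ELISA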
[13] = read-out: Interferon-gamma inducible Protein 10 (IP10), CXCL10 (gene 3627); assay: BSK_hDFCGF_IP10: BioMAP Diversity Plus: hDFCGF Assay for Interferon-gamma inducible Protein 10 (IP10) Biomarker Activity (AID 2283053); settings: primary human foreskin fibroblasts; actives raise or lower the signal
Outline: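 IP-10 levels, quantified by ELISA, are taken from human foreskin fibroblast cultures 24 h after chemical treatment, with DMSO serving as negative control and baseline for bidirectional analysis.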

[14] = read-out: Urokinase-type plasminogen activator receptor (uPAR), PLAUR (gene 5329); assay: BSK_CASM3C_uPAR: BioMAP Diversity Plus: CASM3C Assay for Urokinase-type plasminogen activator receptor (uPAR) Biomarker Activity (AID 2283054); settings: primary human coronary artery smooth muscle cells; actives raise or lower the signal;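 further: cell-surface uPAR protein level quantified by ELISA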
[15] = read-out: Vascular cell adhesion molecule 1 (VCAM1), VCAM1 (gene 7412); assay: BSK_CASM3C_VCAM1: BioMAP Diversity Plus: CASM3C Assay for Vascular cell adhesion molecule 1 (VCAM1) Biomarker Activity (AID 2283055); settings: primary human coronary artery smooth muscle cells; actives raise or lower the signal;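 further: VCAM-1 protein level quantified by ELISA on the cells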
[16] = read-out: Collagen III, COL3A1 (gene 1281); assay: BSK_hDFCGF_CollagenIII: BioMAP Diversity Plus: hDFCGF Assay for Collagen III Biomarker Activity (AID 2283056); settings: primary human foreskin fibroblasts; actives raise or lower the signal
Outline: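 Cells: human foreskin fibroblasts, primary. Dosing followed by 24 h incubation, then ELISA for collagen III. Both increases and decreases scored relative to DMSO.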

[17] = read-out: Epidermal growth factor receptor (EGFR), EGFR (gene 1956); assay: BSK_hDFCGF_EGFR: BioMAP Diversity Plus: hDFCGF Assay for Epidermal growth factor receptor (EGFR) Biomarker Activity (AID 2283057); settings: primary human foreskin fibroblasts; actives raise or lower the signal
Outline: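 Measured by ELISA: EGFR levels on primary human foreskin fibroblasts 24 h after chemical treatment, analysed relative to DMSO with bidirectional fitting.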

[18] = read-out: Interleukin-8 (IL8), CXCL8 (gene 3576); assay: BSK_hDFCGF_IL8: BioMAP Diversity Plus: hDFCGF Assay for Interleukin-8 (IL8) Biomarker Activity (AID 2283058); settings: primary human foreskin fibroblasts; actives raise or lower the signal
Outline: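 IL-8 levels from compound-treated primary human fibroblasts were read by ELISA at 24 h, with DMSO serving as baseline for bidirectional fitting.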

[19] = BSK_hDFCGF_Proliferation: Cell Proliferation Assessment in the BioMAP Diversity Plus: hDFCGF Assay (AID 2283059); settings: primary human foreskin fibroblasts;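 further: curves fitted for both rise and fall of signal versus DMSO baseline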
Outline: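 This proliferation readout used SRB total-protein staining of human foreskin fibroblasts […], normalized to DMSO with bidirectional curve fitting.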

[20] = read-out: Macrophage colony-stimulating factor (MCSF), CSF1 (gene 1435); assay: BSK_hDFCGF_MCSF: BioMAP Diversity Plus: hDFCGF Assay for Macrophage colony-stimulating factor (MCSF) Biomarker Activity (AID 2283060); settings: primary human foreskin fibroblasts; actives raise or lower the signal
Outline: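 M-CSF levels, determined by ELISA, are taken at 24 h after dosing human skin fibroblasts. Responses in either direction are fitted with DMSO serving as the baseline.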

Measured: AC50

CC(=O)c1ccccc1
inactive: all assays above

OCCNCCO
inactive: all assays above

O=C(NO)C1(NS(=O)(=O)c2ccc(Oc3ccc(F)cc3)cc2)CCOCC1
inactive: all assays above

OCC(CO)(CO)CO
inactive: all assays above

CCCC(CCC)C(=O)O
inactive: all assays above

OC[C@H]1O[C@@](CO)(O[C@H]2O[C@H](CO)[C@@H](O)[C@H](O)[C@H]2O)[C@@H](O)[C@@H]1O
inactive: all assays above

NC(=O)NN=Cc1ccc([N+](=O)[O-])o1
active: [19] 27.8 µM
inactive: all other assays above

O=C(O)c1cccc(C[C@@H]2COc3ccc(OCc4nc5cc(F)ccc5s4)cc3[C@@H]2O)c1
active: [7] 12.9 µM | [20] 13.8 µM
inactive: all other assays above

FC(F)(F)C(F)(F)C(F)(F)C(F)(F)C(F)(F)C(F)(F)I
active: [13] 30 µM | [16] 30 µM | [19] 50.7 µM
inactive: [1] | [2] | [3] | [4] | [5] | [6] | [7] | [8] | [9] | [10] | [11] | [12] | [13] | [14] | [15] | [16] | [17] | [18] | [19] | [20]

OC(O)(C(F)C(O)(O)C(F)(F)F)C(F)(F)F
active: [1] 24.6 µM and 20.5 µM | [8] 33.3 µM and 28.2 µM | [9] 49.1 µM | [12] 19 µM and 13.4 µM | [13] 19.6 µM | [19] 9.21 µM and 7.73 µM
inactive: [2] | [3] | [4] | [5] | [6] | [7] | [9] | [10] | [11] | [13] | [14] | [15] | [16] | [17] | [18] | [20]

OCc1c[nH]c2ccccc12
active: [11] 0.184 µM | [19] 23.8 µM
inactive: all other assays above

COCc1nnc(-c2ccc[n+]([O-])c2)n1-c1c(Cl)c(Cl)cc2[nH]c(=O)c(=O)[nH]c12
inactive: all assays above

O=S(=O)(O)c1ccc(N=Nc2c(O)ccc3cc(S(=O)(=O)O)ccc23)cc1
inactive: all assays above

CCN(CC)C(=S)SSC(=S)N(CC)CC
inactive: [17]
active: [1] 7.46 µM | [2] 20 µM | [3] 31.2 µM | [4] 24.4 µM | [5] 35.4 µM | [6] 31.6 µM | [7] 12.8 µM | [8] 33.3 µM | [9] 28.8 µM | [10] 31.4 µM | [11] 5.26 µM | [12] 20 µM | [13] 1.67 µM | [14] 31.1 µM | [15] 30.6 µM | [16] 4.78 µM | [18] 2.81 µM | [19] 1.41 µM | [20] 1.76 µM

Cc1nc(-c2ccccn2)ncc1C(=O)Nn1cc(C)c2cc(F)ccc21
active: [7] 22.6 µM | [11] 20 µM
inactive: all other assays above

C=CN1CCCC1=O
inactive: all assays above

S=P(N1CC1)(N1CC1)N1CC1
active: [7] 20.9 µM | [19] 18.2 µM
inactive: all other assays above

O=C(O)c1cccc(C(=O)O)c1
active: [12] 0.357 µM
inactive: all other assays above

CCc1cccc(CC)c1N
inactive: all assays above

O=S1(=O)CCCO1
inactive: all assays above

CCCCCCCCCC
inactive: all assays above

CC[C@H](C)C(=O)O[C@H]1C[C@H](O)C=C2C=C[C@H](C)[C@H](CC[C@@H](O)C[C@@H](O)CC(=O)O)[C@H]21
active: [11] 15.3 µM
inactive: all other assays above

FC(F)(F)COC(OCC(F)(F)F)OCC(F)(F)F
inactive: all assays above

c1ccc2ncccc2c1
inactive: all assays above

NCC(F)(F)C(F)(F)C(F)(F)C(F)(F)F
inactive: all assays above

CCCCCCCCN(C)C
inactive: all assays above
